Results from PubChem BioAssay (NCATS).
Inconclusive results are not listed. Activity calls are given as the source filed them. Calls come from the whole dose curve; as a rule, active = well fitted inhibition curve with a large enough effect; inconclusive = small, poorly fitted or top-dose-only effect; inactive = flat fitted curve, though single readings scatter.

Experiments:
Assay in all cases: qHTS profiling for inhibitors of Plasmodium falciparum proliferation (AID 504749); note: nearly all actives have a fitted effect of over 60% in size
Settings in all cases: P. falciparum in erythrocytes, SYBR Green DNA, 72 h; series mostly up to 28.7 µM
[1] = tested on: FAB9
How it was run: (§1)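 Infected RBCs, 0.3% parasitemia/2.5% Hct final; cpd 72 h, 37 C, 5% CO2; lysis buffer with saponin/triton/SYBR Green I, o/n RT dark; FI 485/535; norm. to artemisinin (0.29 uM) and DMSO.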

[2] = tested on: GB4
How it was run: as §1

[3] = tested on: HB3
How it was run: as §1

[4] = tested on: ICS
How it was run: as §1

[5] = tested on: JCK
How it was run: as §1

[6] = tested on: N140
How it was run: as §1

[7] = tested on: P93_24
How it was run: as §1

[8] = tested on: P94_40
How it was run: as §1

[9] = tested on: PAD
How it was run: as §1

[10] = tested on: PC15
How it was run: as §1

[11] = tested on: PC26
How it was run: as §1

[12] = tested on: PC49
How it was run: as §1

[13] = tested on: SC27B
How it was run: as §1

[14] = tested on: TAB109
How it was run: as §1

[15] = tested on: W2
How it was run: as §1

[16] = tested on: ECU
How it was run: as §1

[17] = tested on: TAB113
How it was run: as §1

[18] = tested on: TAB165
How it was run: as §1

Measured: Potency
Potency is the fitted concentration of half-maximal effect.

O=C(Nc1ccc(O)cc1)c1ccccc1O
not listed: [16] | [17] | [18]
inactive: all other assays above

CSc1nc2cc(Oc3cccc(Cl)c3Cl)c(Cl)cc2[nH]1
active: [16] 6.31 µM | [2] 12 µM | [3] 8.91 µM | [6] 8.91 µM | [7] 10 µM | [8] 10 µM | [10] 8.91 µM | [11] 5.36 µM | [12] 12.6 µM | [13] 12.6 µM | [14] 7.94 µM | [17] 8.91 µM | [18] 7.94 µM | [15] 6.75 µM

CCOc1cc(-c2nccc3cc(OC)c(OC)cc23)cc(OCC)c1OCC
active: [16] 11.2 µM | [15] 15.1 µM
inactive: [14]

O=C(OC1C[C@@H]2CC3C[C@H](C1)N2CC3=O)c1c[nH]c2ccccc12 (some centres undefined)
inactive: [1] | [3] | [5] | [6] | [7] | [8] | [13] | [17]
active: [4] 10 µM

CC(=O)Nc1c(I)c(C(=O)O)c(I)c(N(C)C(C)=O)c1I
not listed: [13] | [16]
inactive: all other assays above

CN(C)C(=O)CCSC(SCCC(=O)O)c1cccc(/C=C/c2ccc3ccc(Cl)cc3n2)c1 (centres undefined)
active: [4] 11.2 µM | [9] 11.2 µM | [15] 7.57 µM
inactive: [1] | [5] | [10] | [12]

CNC(=O)[C@H](Cc1c[nH]c2ccccc12)NC(=O)[C@@H](CC(=O)NO)CC(C)C
active: [15] 15.1 µM
inactive: [5] | [10] | [11] | [12] | [13] | [17]

CC(CN(C)C)CN1c2ccccc2Sc2ccc(C(F)(F)F)cc21 (centres undefined)
active: [4] 10 µM | [6] 11.2 µM | [7] 10 µM | [8] 5.01 µM | [18] 12.6 µM | [15] 0.426 µM
inactive: [1]

O=C1c2ccccc2C(=O)C1c1ccc(Cl)cc1
not listed: [4] | [16]
inactive: all other assays above

CCCC(CCC)C(=O)OC1C[C@H]2CC[C@@H](C1)[N+]2(C)C (some centres undefined)
inactive: [1] | [5] | [12]
active: [16] 7.94 µM | [4] 12.6 µM | [13] 12.6 µM

CCCCCCCCCCCCCCCCOCCOCCOCCOCCOCCOCCOCCOCCOCCOCCOCCOCCOCCOCCOCCOCCOCCOCCOCCOCCO
active: [16] 1.26 µM | [3] 7.08 µM | [4] 4.47 µM | [6] 10 µM | [7] 11.2 µM | [10] 11.2 µM | [12] 12.6 µM | [14] 12.6 µM | [18] 14.1 µM | [15] 6.75 µM

Oc1cccc(O)c1O
active: [4] 3.98 µM
inactive: [1] | [5] | [6] | [12] | [13] | [14] | [17]

O=C(CCCN1CCC(C(=O)c2ccc(F)cc2)CC1)c1ccc(F)cc1
active: [15] 3.79 µM
inactive: [16] | [1] | [5] | [6] | [7] | [8] | [9] | [13] | [17]

OCc1ccccc1
active: [4] 2.24 µM | [10] 10 µM | [15] 5.36 µM

CC(C)CCCCCCc1ccc(O)cc1
inactive: [1] | [2] | [3] | [5] | [6] | [10] | [11] | [12] | [14]
active: [4] 12.6 µM | [8] 12.6 µM

CC(=O)c1ccc2c(c1)N(CCCN1CCN(CCO)CC1)c1ccccc1S2
active: [16] 12.6 µM | [2] 8.49 µM | [4] 7.94 µM | [7] 8.91 µM | [8] 10 µM | [10] 11.2 µM | [11] 7.57 µM | [12] 11.2 µM | [14] 7.08 µM | [18] 11.2 µM | [15] 5.36 µM

CCN(CC)CCC(=O)N1c2ccccc2Sc2ccc(Cl)cc21
active: [7] 3.98 µM | [8] 5.01 µM | [12] 11.2 µM | [15] 3.38 µM
inactive: [5] | [6]

O=C(O[C@H]1CN2CCC1CC2)N1CCc2ccccc2[C@@H]1c1ccccc1
active: [15] 1.69 µM
not listed: [2] | [4] | [7] | [10] | [11] | [16] | [18]
inactive: all other assays above

CC[C@H]1OC(=O)[C@H](C)[C@@H](O[C@H]2C[C@@](C)(OC)[C@@H](O)[C@H](C)O2)C(C)[C@@H](O[C@@H]2O[C@H](C)C[C@H](N(C)C)[C@@H]2O)[C@](C)(OC)C[C@@H](C)C(=O)[C@H](C)[C@@H](O)[C@]1(C)O (some centres undefined)
active: [4] 10 µM | [15] 3.79 µM
not listed: [1] | [2] | [3] | [10] | [11]
inactive: all other assays above

Cn1c(=O)c2c(ncn2CCOC(=O)C(C)(C)Oc2ccc(Cl)cc2)n(C)c1=O
not listed: [6] | [7] | [8] | [9] | [14] | [16] | [18]
inactive: all other assays above

O=P(O)(O)OP(=O)(O)O
active: [6] 8.91 µM | [15] 13.5 µM
inactive: [16] | [1] | [3] | [7] | [10] | [12] | [14]

CC[C@H]1OC(=O)[C@H](C)[C@@H](O[C@H]2C[C@@](C)(OC)[C@@H](O)[C@H](C)O2)[C@H](C)[C@@H](O[C@@H]2O[C@H](C)C[C@H](N(C)C)[C@H]2O)[C@](C)(O)C[C@@H](C)CN(C)[C@H](C)[C@@H](O)[C@]1(C)O
active: [2] 7.57 µM | [6] 8.91 µM | [8] 2.51 µM | [14] 1 µM | [17] 12.6 µM | [18] 7.94 µM | [15] 0.426 µM
inactive: [1] | [5] | [11] | [12]

NC(=O)CC[C@@H]1NC(=O)[C@H](Cc2ccccc2)NC(=O)[C@H](Cc2ccc(O)cc2)NC(=O)[C@@H](N)CSSC[C@@H](C(=O)N2CCC[C@H]2C(=O)N[C@@H](CCCN=C(N)N)C(=O)NCC(N)=O)NC(=O)[C@H](CC(N)=O)NC1=O
active: [4] 8.91 µM | [15] 8.49 µM
inactive: [1] | [5] | [10] | [12] | [13]

C=CC[N+]1([C@H]2C[C@H]3[C@@H]4CC[C@H]5C[C@H](O)[C@@H](N6CCOCC6)C[C@]5(C)[C@H]4CC[C@]3(C)[C@H]2OC(C)=O)CCCC1
inactive: [1] | [5] | [10] | [12]
active: [8] 8.91 µM | [14] 6.31 µM | [15] 5.36 µM

CO/N=C(/C(=O)N[C@@H]1C(=O)N2C(C(=O)O)=C(COC(N)=O)CS[C@H]12)c1ccco1
active: [4] 8.91 µM
not listed: [2] | [3] | [7] | [15]
inactive: all other assays above

Cn1c(O)c(N=NC(N)=S)c2ccccc21
active: [4] 11.2 µM
inactive: [1] | [5] | [10] | [11] | [12]

CN(C)CCC=C1c2ccccc2C(C)(C)c2ccccc21
active: [2] 13.5 µM | [4] 7.94 µM | [15] 3.38 µM
inactive: [1] | [3] | [5] | [12] | [13]

CCC(=O)c1ccc2c(c1)N(CCCN1CCN(CCO)CC1)c1ccccc1S2
inactive: [5]
active: [16] 8.91 µM | [2] 9.53 µM | [3] 7.94 µM | [4] 5.01 µM | [6] 8.91 µM | [7] 8.91 µM | [8] 10 µM | [9] 8.91 µM | [10] 7.08 µM | [11] 7.57 µM | [12] 10 µM | [18] 10 µM | [15] 5.36 µM

O=C1c2ccccc2CN2C(=O)c3ccccc3CN12
not listed: [16]
inactive: all other assays above

CC(C)=CCC/C(C)=C/C=C/C(C)=C/C=C/C(C)=C/C=C/C=C(C)/C=C/C=C(C)/C=C/C=C(\C)CCC=C(C)C
inactive: [1] | [2] | [5] | [6] | [11] | [14] | [17]
active: [4] 11.2 µM

CN1CCCC(CN2c3ccccc3Sc3ccccc32)C1 (centres undefined)
inactive: [1] | [3] | [5] | [12]
active: [4] 12.6 µM | [6] 8.91 µM | [14] 11.2 µM | [18] 12.6 µM | [15] 3.38 µM

CCN(CC)CCCC(C)Nc1cc(/C=C/c2ccccc2Cl)nc2cc(Cl)ccc12 (centres undefined)
active: [16] 2.51 µM | [2] 4.78 µM | [3] 2 µM | [4] 0.398 µM | [5] 11.2 µM | [6] 3.16 µM | [7] 2 µM | [8] 1.78 µM | [9] 1 µM | [10] 2 µM | [11] 5.36 µM | [12] 8.91 µM | [13] 2.82 µM | [14] 2.51 µM | [17] 1.78 µM | [18] 2.24 µM | [15] 0.601 µM

COc1ccc2c(c1)OC(C)(C)C(c1ccccc1)C2c1ccc(OCCN2CCCC2)cc1 (centres undefined)
active: [16] 8.91 µM | [2] 4.78 µM | [3] 7.94 µM | [4] 2.82 µM | [6] 5.01 µM | [7] 5.01 µM | [8] 6.31 µM | [9] 8.91 µM | [10] 11.2 µM | [11] 4.78 µM | [13] 8.91 µM | [14] 3.16 µM | [17] 8.91 µM | [18] 3.16 µM | [15] 1.69 µM

C(=C\c1ccncc1)/c1ccccc1
not listed: [3] | [4] | [7] | [16]
inactive: all other assays above

N[C@@H](Cc1cc(I)c(Oc2ccc(O)c(I)c2)c(I)c1)C(=O)O
active: [4] 11.2 µM | [15] 9.53 µM
inactive: [1] | [3] | [5] | [12]

NC(N)=NCC1COc2ccccc2O1 (centres undefined)
not listed: [2] | [3] | [4] | [7] | [15]
inactive: all other assays above

CCOC(=O)C1=C(COCCN)NC(C)=C(C(=O)OC)C1c1ccccc1Cl (centres undefined)
inactive: [1] | [3] | [5] | [9] | [10] | [11] | [12] | [13] | [14] | [17]

CC/C=C\C/C=C\C/C=C\C/C=C\C/C=C\C/C=C\CCC(=O)O
active: [4] 12.6 µM
not listed: [15] | [16]
inactive: all other assays above

NC(=S)N=Nc1ccc(NN=C(N)N)cc1
active: [1] 11.2 µM | [2] 6.75 µM | [3] 5.62 µM | [4] 5.01 µM | [5] 8.91 µM | [6] 7.94 µM | [7] 5.01 µM | [8] 7.94 µM | [9] 11.2 µM | [10] 8.91 µM | [13] 11.2 µM | [14] 11.2 µM | [18] 7.94 µM | [15] 1.69 µM
